COUP-TFII inh: NR2F2 (human) inhibition, primary screen | P24468 | HEK293T NGFI-A luciferase reporter, luminescence | inhibition, % at 8.6 µM | hit rate 0.7% among 370,000 | AID 686940;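 active means inhibition above a per-plate cutoff, mean inhibition of test wells between control levels plus 3 SD, cut at about 38% in these data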;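 further: cells cotransfected with COUP-TFII expression vector driving the NGFI-A reporter; 0% = median of COUP-TF2 test wells and 100% = reporter-only cells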
Target sequence (P24468 whole entry, looked up): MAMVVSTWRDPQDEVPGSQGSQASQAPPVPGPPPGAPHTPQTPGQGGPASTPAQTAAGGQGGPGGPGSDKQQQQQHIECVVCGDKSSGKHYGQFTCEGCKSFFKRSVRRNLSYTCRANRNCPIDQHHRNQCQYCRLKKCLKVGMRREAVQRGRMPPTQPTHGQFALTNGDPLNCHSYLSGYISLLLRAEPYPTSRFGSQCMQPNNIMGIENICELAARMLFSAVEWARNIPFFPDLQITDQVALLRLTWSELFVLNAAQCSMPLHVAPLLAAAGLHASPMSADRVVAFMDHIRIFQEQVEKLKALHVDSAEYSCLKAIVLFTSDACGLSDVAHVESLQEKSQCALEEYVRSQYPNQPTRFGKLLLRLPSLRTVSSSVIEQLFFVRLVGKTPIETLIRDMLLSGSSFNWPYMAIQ
697 NFkB inh: inhibitors of the PMA/ionomycin-induced NF-kB reporter in 697 B cells | 697 B-cell NF-kB luciferase reporter, 16 h | inhibition, % at 4 µM | hit rate 0.33% among 330,000 | AID 435022; in the data active means inhibition above about 35%
Gli-Sufu antag: antagonists of Gli-Sufu signaling; Sufu-KO-LIGHT fibroblasts, Gli luciferase reporter luminescence; inhibition, % at 5 µM; hit rate 0.74% among 340,000;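 active means inhibition above about 55%, limit read from the data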;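 further: 0% = DMSO-treated cells and 100% = wells with medium but no cells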
Jurkat NFkB inh: lowers PMA/ionomycin-induced NF-kB signal in Jurkat cells; PMA/ionomycin-induced NF-kB luciferase reporter, luminescence; inhibition, % at 4 µM; hit rate 0.53% among 330,000; in the data active means inhibition above about 50%
GalR3 antag: human GalR3 antagonism | inhibition, % at 3 µM | O60755 | HEK293 GalR3-CNG cAMP membrane potential fluorescence; galR3 body fused to GalR1 C-terminus | hit rate 0.44% among 360,000 | AID 651719;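 active means inhibition above the screen-wide average plus 3 SD, cut at about 13% in these data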;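 further: forskolin and galanin both at EC90 stimulate the cells; cAMP rise reported by CNG channel membrane potential dye signal; 0% = forskolin plus galanin with DMSO and 100% = forskolin alone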
Jurkat NFkB conf: lowers PMA/ionomycin-induced NF-kB signal in Jurkat cells; hit rate 27% among 2,700; inhibition, % at 4 µM; Jurkat NF-kB luciferase, 16 h; shares compounds with Jurkat NFkB inh;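 active means inhibition reaching about 45% at 4 µM in either replicate, limit read from the data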;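 further: plate controls were PMA/ionomycin stimulated DMSO wells for no effect and unstimulated DMSO wells for full effect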
* = called active by the depositor. Sampled rows, rich in hits. Any-hit rate of the full collection: about 2%.

What do the screens show for `CC1Cc2ccccc2N1S(=O)(=O)c1cnc[nH]1` (stereo not given)?
COUP-TFII inh: 9; 697 NFkB inh: 18; Gli-Sufu antag: -10; Jurkat NFkB inh: 8; GalR3 antag: 1

What do the screens show for `CC1CCN(C(=O)CN2C(=O)NC(C)(c3ccc4ccccc4c3)C2=O)CC1` (stereo not given)?
COUP-TFII inh: -21; 697 NFkB inh: 11; Gli-Sufu antag: 0; Jurkat NFkB inh: 59*; GalR3 antag: -2; Jurkat NFkB conf: 35

What do the screens show for `COC(=O)c1nn(-c2ccc3c(c2)OCO3)cc1O`?
COUP-TFII inh: -20; 697 NFkB inh: 6; Gli-Sufu antag: -18; Jurkat NFkB inh: -35; GalR3 antag: -3

How did CC(=O)c1ccc(Nc2cc(C)nc3c(C)cccc23)cc1 do in these assays?
COUP-TFII inh: -18; 697 NFkB inh: -100; Gli-Sufu antag: -5; Jurkat NFkB inh: 56*; GalR3 antag: -2; Jurkat NFkB conf: 27

Results for COc1ccccc1N1CCN(c2ccnc3cc(Cl)ccc23)CC1 ?
COUP-TFII inh: 6; 697 NFkB inh: -41; Gli-Sufu antag: 14; Jurkat NFkB inh: 68*; GalR3 antag: -7; Jurkat NFkB conf: 25

What do the screens show for `CN(c1ccccc1)S(=O)(=O)c1ccc(NC(=O)c2nc(S(C)(=O)=O)ncc2Cl)cc1`?
COUP-TFII inh: -1; 697 NFkB inh: -95; Gli-Sufu antag: 16; Jurkat NFkB inh: 53*; GalR3 antag: -5; Jurkat NFkB conf: 21

How did CCCCCCCCn1cnc2c(N)c(C)c(C)cc21 do in these assays?
COUP-TFII inh: 12; 697 NFkB inh: 21; Gli-Sufu antag: 44; Jurkat NFkB inh: 75*; GalR3 antag: -1; Jurkat NFkB conf: 7

How did c1ccc2c(c1)oc1c(Nc3ccc4c(c3)OCCO4)ncnc12 do in these assays?
COUP-TFII inh: -52; 697 NFkB inh: -196; Gli-Sufu antag: -101; Jurkat NFkB inh: -166; GalR3 antag: -6; Jurkat NFkB conf: -133

Results for C(=N\Nc1nc2ccccc2[nH]1)/c1ccc2c(c1)OCCO2 ?
COUP-TFII inh: 9; 697 NFkB inh: -164; Gli-Sufu antag: -51; Jurkat NFkB inh: -87; GalR3 antag: 1

Results for Cc1ccc(S(=O)(=O)Nc2cccc(-c3ccc4nncn4n3)c2)cc1 ?
COUP-TFII inh: -17; 697 NFkB inh: -8; Gli-Sufu antag: 8; Jurkat NFkB inh: 59*; GalR3 antag: -6; Jurkat NFkB conf: 48*

What do the screens show for `COC(=O)c1ccc(C(=O)NC2CCCc3c2cnn3-c2ccccc2F)nc1` (stereo not given)?
COUP-TFII inh: 9; 697 NFkB inh: -44; Gli-Sufu antag: 40; Jurkat NFkB inh: 56*; GalR3 antag: -7; Jurkat NFkB conf: 24

How did CC1(C)CC(=O)C=C(c2ccc(Oc3ccccc3)cc2)C1=O do in these assays?
COUP-TFII inh: 7; GalR3 antag: -7

What do the screens show for `Cc1ccc(-c2nc3ccc(Cl)cc3n2OC(C)C(=O)O)cc1` (stereo not given)?
COUP-TFII inh: -51; 697 NFkB inh: -244; Gli-Sufu antag: -7; Jurkat NFkB inh: -173; GalR3 antag: -5; Jurkat NFkB conf: -102

Results for CN1C(=O)c2cc(NC(=O)Nc3ccccc3)ccc2OC[C@H]2O[C@@H](CC(=O)Nc3cc(F)ccc3F)CC[C@@H]21 ?
COUP-TFII inh: -11

How did CCOC(=O)c1c(C)[nH]c(N=Nc2cccc(OC)c2)c1C do in these assays?
COUP-TFII inh: -47; 697 NFkB inh: -174; Gli-Sufu antag: -110; Jurkat NFkB inh: -209; GalR3 antag: -5; Jurkat NFkB conf: -39

What do the screens show for `COC(=O)Nc1ccc(S(=O)(=O)N2CCCc3ccccc32)cc1`?
COUP-TFII inh: 2; 697 NFkB inh: -58; Gli-Sufu antag: -3; Jurkat NFkB inh: 61*; GalR3 antag: -10; Jurkat NFkB conf: 56*

What do the screens show for `CC(=O)c1c(C)[nH]c(C(=O)CSc2ncnc3sc(-c4ccccc4)cc23)c1C`?
COUP-TFII inh: 2; 697 NFkB inh: -32; Gli-Sufu antag: 39; Jurkat NFkB inh: 52*; GalR3 antag: -5; Jurkat NFkB conf: 14

What do the screens show for `CCCN1CCC(=O)N(CCSc2ccc(C)cc2)CC1`?
COUP-TFII inh: -11; 697 NFkB inh: -6; Gli-Sufu antag: 0; Jurkat NFkB inh: -23; GalR3 antag: -1

How did COc1ccc(/C=N\NC(=O)c2ccccc2F)cc1COc1ccc(F)cc1 do in these assays?
COUP-TFII inh: -12; 697 NFkB inh: -17; Gli-Sufu antag: 7; Jurkat NFkB inh: 25; GalR3 antag: -4

How did COC(=O)[C@H]1C[C@]2(C/C=C(\C)CCC=C(C)C)c3ccccc3N[C@H]2N1 do in these assays?
COUP-TFII inh: -8

How did COc1ccc(NC(=O)CSc2nc(C)cc(=O)[nH]2)cc1OC do in these assays?
COUP-TFII inh: 7

What do the screens show for `COc1cccc(-c2cc(=O)c3cc(NC(=O)c4ccc(N(C)C)cc4)ccc3[nH]2)c1`?
697 NFkB inh: -111; Gli-Sufu antag: 44; Jurkat NFkB inh: 87*; Jurkat NFkB conf: 57*

How did Cc1cc(NC(=S)NC(=O)c2ccccc2)ccc1-c1cc2ccccc2oc1=O do in these assays?
COUP-TFII inh: 12; 697 NFkB inh: -24; Gli-Sufu antag: -2; Jurkat NFkB inh: 59*; GalR3 antag: -4; Jurkat NFkB conf: 4

What do the screens show for `COc1ccccc1-n1c(-c2cccnc2)n[nH]c1=S`?
COUP-TFII inh: 14; 697 NFkB inh: 4; Gli-Sufu antag: 5; Jurkat NFkB inh: 4; GalR3 antag: -7

How did CCCC[C@@H](CN[C@H](C)CNC)NCC1CCC(C(C)(C)C)CC1 (stereo not given in full) do in these assays?
COUP-TFII inh: -18; 697 NFkB inh: 19; Gli-Sufu antag: 16; Jurkat NFkB inh: 53*; GalR3 antag: -6; Jurkat NFkB conf: 26

What do the screens show for `CCCC1CCC2(CCC(=O)N2CCO)CC1` (stereo not given)?
COUP-TFII inh: 8

What do the screens show for `c1ccc(CN2C3=NCCCN3c3ccccc32)cc1`?
COUP-TFII inh: 5; 697 NFkB inh: -2; Gli-Sufu antag: 5; Jurkat NFkB inh: 11; GalR3 antag: -1

Results for O=C(N/N=C/c1c[nH]c2ccccc12)C1COc2ccccc2O1 (stereo not given) ?
COUP-TFII inh: 3; 697 NFkB inh: -1; Gli-Sufu antag: -4; Jurkat NFkB inh: 53*; GalR3 antag: -8; Jurkat NFkB conf: 1

What do the screens show for `CC(C)C[C@H]1COc2cccc(F)c2S(=O)(=O)N1Cc1cn(Cc2ccco2)nn1`?
COUP-TFII inh: -14

Results for COC(=O)/C(=C1/Oc2ccc(C(C)(C)C)cc2S1)C(F)(F)F ?
COUP-TFII inh: 13; 697 NFkB inh: -73; Gli-Sufu antag: -4; Jurkat NFkB inh: -78; GalR3 antag: -3

How did CCOc1ccccc1C1CC(=O)Nc2cc3c(cc21)OCO3 (stereo not given) do in these assays?
COUP-TFII inh: 24; 697 NFkB inh: -1; Gli-Sufu antag: 21; Jurkat NFkB inh: 63*; GalR3 antag: -10; Jurkat NFkB conf: 60*

How did CCc1nnn2c1Cn1c3ccccc3c(=O)n1[C@@H](C(C)C)C2 do in these assays?
COUP-TFII inh: -6

How did O=C(Nc1ccc(Br)cc1)NC1CCCCCCC1 do in these assays?
COUP-TFII inh: -47; 697 NFkB inh: -219; Gli-Sufu antag: -105; Jurkat NFkB inh: -179; GalR3 antag: 0; Jurkat NFkB conf: -81

How did CCOC(=O)[C@]12CCCCC/C=C\1N(CCc1ccc(Cl)cc1)C(=O)[C@H]2CC(=O)N1CCC(c2ccccc2)CC1 do in these assays?
COUP-TFII inh: 17

Results for COc1ccc(CSc2nnc(SCC(=O)Nc3ccc(S(N)(=O)=O)cc3)s2)cc1 ?
COUP-TFII inh: -8

Bioassay records as filed in PubChem.
